Reference: PubChem BioAssay (NCATS)
Inconclusive results are not listed. Values without a mark were called inactive. Calls of active or inactive are those of the source. Calls come from the whole dose curve; as a rule, active = well fitted inhibition curve with a large enough effect; inconclusive = small, poorly fitted or top-dose-only effect; inactive = flat fitted curve, though single readings scatter. *1 amine or outer side, *2 acyl side, *3 side chain or, on linkers, in order; H or OH if unused. Where a SMILES comes first, the peptide text is derived from it. Side-chain parts run from the residue outwards. [ ]: non-standard residue; d: D form. The star is where a group is joined. Ethylenediamine = C(CN[*:2])N[*:1]; Hyp = O=C(O)[C@@H]1C[C@@H](O)CN1; Phg = N[C@H](C(=O)O)c1ccccc1; CO = O=C([*:1])[*:2]; Bn = c1ccc(C*)cc1

biological target: Glutathione peroxidase 1 (Homo sapiens) (UniProt P07203); test: Primary qHTS Assay for Inhibitors of Recombinant Selenoprotein Glutathione Peroxidase 1 (GPX1) (AID 1845191); conditions: recombinant GPX1, GR-coupled NADPH fluorescence, 15 min; series mostly up to 48.8 µM; activity, negative = inhibition: at the top concentration; note: nearly all actives have a fitted effect of over 65% in size
Sequence (P07203 whole entry, looked up): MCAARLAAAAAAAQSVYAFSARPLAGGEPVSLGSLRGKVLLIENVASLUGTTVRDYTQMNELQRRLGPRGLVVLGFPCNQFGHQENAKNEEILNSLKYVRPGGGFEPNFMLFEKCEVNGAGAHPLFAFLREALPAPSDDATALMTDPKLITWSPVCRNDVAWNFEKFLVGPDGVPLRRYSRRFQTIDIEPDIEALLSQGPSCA
In short: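 10 nM GPX1 + cpd, 30 min RT; start w/ 1 mM GSH, 0.5 mM cumene hydroperoxide, 0.5 mM NADPH, 100 nM GR, 0.01% BSA; buffer 50 mM Tris-HCl pH 7.5, 2 mM EDTA, 150 mM NaCl; Fl 340/450, 0 & 15 min.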
% is set by controls: 0 for no effect and ±100 for the full control effect.

OB1OCc2cc(F)ccc21 was tested. Which “activity, negative = inhibition” value did it give?
The value was 1.57%.

Which “outcome” value does the source give for O=[N+]([O-])c1ccc(/C=C/c2cccc(CO)n2)o1 here?
Its value is “inactive”.

NCCCC[C@@H]1NC(=O)[C@@H](Cc2c[nH]c3ccccc23)NC(=O)[C@H](c2ccccc2)NC(=O)[C@@H]2C[C@@H](OC(=O)NCCN)CN2C(=O)[C@H](Cc2ccccc2)NC(=O)[C@H](Cc2ccc(OCc3ccccc3)cc2)NC1=O (cyclo([Hyp]([CO-Ethylenediamine])[Phg][dW]KY(Bn)F)) was tested. Which “outcome” value did it give?
The value was “inactive [at 27.7 µM]”.

For C1CCC[C@H]2CCCN3CC[C@H](CCCCCC[C@@H]4CCCN5CC[C@H](CC1)O[C@H]45)O[C@H]23, which activity, negative = inhibition is on record?
The activity, negative = inhibition was 1.08% [at 0.127 µM].

How did the “activity, negative = inhibition” value turn out when CCC(C)CC(C)CCCCCCCCC(=O)N[C@H]1C[C@@H](O)[C@@H](NCCN)NC(=O)[C@@H]2[C@@H](O)CCN2C(=O)[C@H]([C@H](O)CCN)NC(=O)[C@H]([C@@H](O)[C@H](O)c2ccc(O)cc2)NC(=O)[C@@H]2C[C@@H](O)CN2C(=O)[C@H]([C@@H](C)O)NC1=O (stereo not given in full) was run?
Its value is -23.8% [at 27.7 µM].

C=Cc1c(C)c2cc3nc(c(CC(=O)N[C@@H](CC(=O)O)C(=O)O)c4nc(cc5[nH]c(cc1[nH]2)c(C)c5CC)C(C)=C4C(=O)O)[C@@H](CCC(=O)O)[C@@H]3C was tested. Which “activity, negative = inhibition” value did it give?
Its value is 4.28%.

For O=C(O)C(O)C(O)C(=O)O (stereo not given), which “activity, negative = inhibition” value is on record?
The value was -11.9%.

With O=C(OC1C[C@@H]2CC3C[C@@H](C1)N2CC3=O)c1c[nH]c2ccccc12 (stereo not given in full) as the molecule, how does the “activity, negative = inhibition” value read?
Its value is -13.3%.

With Cc1cncc(CN2CCC(=C3c4ccc(Cl)cc4CCc4cccnc43)CC2)c1 as the molecule, how does the “activity, negative = inhibition” value read?
Its value is 0.621%.

CO[C@H]1C[C@H](O[C@@H]2[C@H](C)O[C@H](O[C@@H]3/C(C)=C/C[C@@H]4C[C@@H](C[C@]5(C=C[C@H](C)[C@@H](C6CCCCC6)O5)O4)OC(=O)[C@@H]4C=C(C)C(O)[C@H]5OC/C(=C\C=C\[C@@H]3C)[C@]54O)C[C@@H]2OC)O[C@@H](C)[C@@H]1O (stereo not given in full) was tested. Which “activity, negative = inhibition” value did it give?
The value was -17.7%.
